# Target: GATA4
# Experiment: pooled miR-30 sensor sort-seq; sequence = guide strand
# Settings: shRNA
# Also: reference of the scale not given here.
row,Sequence,sensor-assay potency score (higher = more potent)
1,TTCGTGTTGCAGAATCTCTGGC,0.947
2,GAAGTCGTCAAACATATCGAGA,-1.84
3,TTTATTCAGGTTCTTGGGCTTC,-0.422
4,TTTGCTATCCTCCAAGTCCCAG,-0.913
5,TTGTTCTGGAGTCATTACCAGG,-1.25
6,TTAGCAGTCGTCTTCTTTCCAG,-0.572
7,TGGAGCTTCATGTAGAGGCCGC,-0.527
8,TTCTGTTGTGTTGTGTTTGTTT,-0.142
9,TTAGATTTATTCAGGTTCTTGG,-0.334
10,TTGATGCCGTTCATCTTGTGGT,-0.805

# Target: GCKR
# Experiment: as above
# Settings: shRNA
row,Sequence,sensor-assay potency score (higher = more potent)
1,TAGCTCACGCTGGAACTTCTGG,-0.719
2,TTCTGGTTAAACATGTCACTGT,0.368
3,TTCCTTCTCATGTGCAACCTGG,-0.464
4,TTTGGTGCTTAGCTCACGCTGG,-0.0787
5,TTCGCTGTAGAGTCTCTGGTAT,0.0176
6,TTTGTCTAGATCCTGGGTCAGT,-0.835
7,TATCATCTGACAGTGGCTGGGG,0.728
8,TGTCGGAATGTTGAACTCCAGT,-1.08
9,ATCTGCTTTGTCTAGATCCTGG,-0.482
10,TAGCAGTCGAACAATGTTCTCA,-0.15
11,TTCTTCTCCAGACTGGTGCTGA,-0.0469
12,TAGGTCGAGAGCAAGAACTCTC,-0.283

# — the OligoGym collection
